# Measured values from PubChem BioAssay (NCI).
# The panel holds about 83,000 compounds, 20% with a hit somewhere; the sample as a whole holds those more often.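 Each cell line was grown in a 96-well plate and treated with one concentration of compound for 48 hours. Values below 10 were considered active.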 Unmarked numbers belong to inactive results. Active and inactive are the calls of the source.
# Test system: HOP-92 NSCLC
# Experiment: NCI-60 one-dose screen, 48 h (100 = growth as untreated, 0 = no growth, -100 = all killed)
# Settings: 10 µM unless noted
# Method: Growth inhibition of the HOP-92 human Non-Small Cell Lung tumor cell line is measured as a screen for anti-cancer activity. Cells are grown in 96 well plates and exposed to the test compound for 48 hours. Compounds are tested at a single concentration, which is 10^-5 M for most compounds. The reported endpoint is percent growth (GI% or GIPRCNT), where numbers from 0 - 100% represent growth inhibition, and numbers from -100% - 0 represent cell death. For example, a value of 40 represents 60% growth inhibition. A value of 0 means no net growth occurred over the course of the experiment. A value of -40 indicates 40% of cells at the beginning of the experiment died by the end of the experiment. A value of -100 means all cells are dead at the end of the experiment.
# NCI-60 Human Tumor Cell Lines Screen was performed using the standard one-dose NCI protocol, which is described in more detail at https://dtp.cancer.gov/discovery_development/nci-60/default.htm.
# Compounds with GIPRCNT values below 10 were considered active. Activity score was based on GIPRCNT using the following formula: […]
# Score is 0 for GIPRCNT values of 100 or above, 50 for GIPRCNT values of 0, and 100 for GIPRCNT values of -100.
row,Structure (SMILES),growth
1,Cn1ccc(Cc2cnc(N)s2)n1,98.1%
2,CCN(CC)CCOc1ccc(/C(=C(\C)c2ccc(OC)c(F)c2)c2ccc(Cl)cc2)cc1,82%
3,COc1ccc(-c2nc3sc4c(c3c(=O)[nH]2)CCCC4)c2ccccc12,12.3%
4,O=C(c1ccccc1)c1ccc(Cl)c([N+](=O)[O-])c1,99.1%
5,COc1cc2c(cc1OC)-c1ccc3cc4c(cc3c1N(CCCn1ccnc1)C2)OCO4,26.8%
6,NC(=S)c1csc(CCNC(=O)c2ccccc2)n1,97.3%
7,CCn1c(Sc2nnc(NC(=O)CSC(=S)N3CCCCC3)s2)nc2c1c(=O)n(C)c(=O)n2C,81.1%
8,CC(=O)C(C(C)=O)c1nc2sc3cc(Cl)ccc3n2c(=N)c1C#N,56%
9,O=c1cc(-c2ccc(OCc3ccccc3)cc2)oc2c(I)c(OCc3ccccc3)cc(OCc3ccccc3)c12,108%
10,CCOC(=O)C1=C(C)NC(SCc2nnc(-c3ccc(Cl)cc3)o2)=NC1c1ccc(Cl)cc1Cl (stereo not given),26.4%
11,CNC=O,92%
12,O=C1C(Cl)C(c2ccccc2Cl)N1n1cnnc1 (stereo not given),91.1%
13,CC(=O)c1ccc2c(c1)CCN2,82.5%
14,Cc1nc(Nc2ccc(NC(=S)Nc3ccccc3)cc2)nc2nc(SCc3ccccc3)[nH]c(=O)c12,82.4%
15,Clc1ccc2c(NCCCN3CCN(c4nc(-n5ccnc5)nc5ccccc45)CC3)ccnc2c1,58.7%
16,COc1cc2c(cc1OC)-c1ccc3cc4c(cc3c1N(CCCN(C)C)C2)OCO4,9.04% (active)
17,COc1cccc(/C=C2\COc3ccc(O)cc3C2=O)c1OC,86.8%
18,COc1ccc2cc(-c3ccc(C(=O)NN)c(C)n3)ccc2c1,96.2%
19,C[C@@H]1C(=O)N(C[C@H](Cc2ccccc2)NC(=O)OCc2ccccc2)[C@]1(Cc1ccccc1)C(=O)OC(C)(C)C,54.5%
20,COc1cc(/C=C/C(=O)c2cccc(-n3cc(-c4ccccc4)[nH]c3=O)c2)cc(OC)c1OC,24.3%

row,Structure (SMILES),growth
1,NC(=O)c1c(NC(=O)c2ccccn2)sc2c1CCC(=O)C2,15.9%
2,CCNCCNc1cc(-c2ccc(C(=O)OC)cc2)c(C#N)c2nc3ccccc3n12,71%
3,O=C(NCOC(O)C(Cl)(Cl)Cl)NCOC(O)C(Cl)(Cl)Cl (stereo not given),119%
4,CN1CCN(C(=O)[C@@]2(C)CC[C@]3(C)CC[C@]4(C)C(=CC[C@@H]5[C@@]6(C)C/C(=C/c7ccncc7)C(=O)C(C)(C)[C@@H]6CC[C@]54C)[C@@H]3C2)CC1,34.3%
5,c1ccc(-c2oc3ccccc3c2-c2ccccc2)cc1,89.5%
6,Clc1ccc2c(NCCCN3CCN(c4nc(N5CCOCC5)nc5ccccc45)CC3)ccnc2c1,12.2%
7,COc1c(C)cnc(CSc2nc(-c3ccc(C)cc3)cn2-c2ccc(Cl)cc2)c1C,103%
8,N[C@@H]1CCC[C@H]1NCCCCN1C(=O)c2cccc3cccc(c23)C1=O,48%
9,CCN(CC)CCNc1ccc(C)c2sc3cc(C)ccc3c(=O)c12,25.2%
10,CC(C)(C)Nc1c(-c2c3ccccc3cc3ccccc23)nc2ccccn12,45%
11,C=C(C)[C@@H]1CC[C@]2(CN)CC[C@]3(C)[C@H](CC[C@@H]4[C@@]5(C)CCC(N)[C@@](C)(CO)[C@@H]5CC[C@]43C)[C@@H]12 (stereo not given in full),51.7%
12,Cc1csc(NC(=O)c2sc3nc(-c4cccs4)ccc3c2N)n1,84.7%
13,N=C(N)c1ccc(-c2ccc(-c3ccc(Cl)c(Cl)c3)o2)nc1,84.6%
14,COc1cc(/C=C/C(=O)c2ccc(Nc3nc(Nc4ccccc4)nc(Nc4ccc(Cl)cc4)n3)cc2)cc(OC)c1OC,1.92% (active)
15,COC1=CC(c2ccc[nH]2)=N/C1=C\c1[nH]c(C)c(C(=O)OCCn2cc(CCC[C@@H]3Cc4cc(O)ccc4C4CC[C@]5(C)[C@@H](O)CC[C@H]5C43)nn2)c1C (stereo not given in full),67.8%
16,COc1cc2nc(Nc3ccc(F)cc3)nc(N)c2cc1OC,63.9%
17,C=C(C=O)C1CCC2(C(=O)O)CCC3(C)C(CCC4C5(C)CCC(O)C(C)(C)C5CCC43C)C12 (stereo not given),67.1%
18,Cc1cnc(Nc2ccc(N3CCN(C)CC3)cc2)nc1Nc1ccc(Cl)c(NS(=O)(=O)C(C)(C)C)c1,-27.8% (active)
19,CS(=O)(=O)c1ccc(-c2nc3cc(Cl)ccc3n2CC(=O)N/N=C/c2ccc(Cl)cc2)cc1,68.1%
20,CCNCCNc1cc(C2CCCC2)c(C#N)c2nc3ccccc3n12,52.3%
